# From PubChem BioAssay (NCATS)
# Records with an inconclusive call do not appear. Where a call stands in place of a potency, no number is given. Values without a mark were called inactive. Activity calls are given as the source filed them. Calls follow the shape of the dose curve; as a rule, active = well fitted inhibition curve with a large enough effect; inconclusive = small, poorly fitted or top-dose-only effect; inactive = flat fitted curve, though single readings scatter.
# Columns and labels:
# [1] = qHTS profiling for inhibitors of Plasmodium falciparum proliferation (AID 504749); also: nearly all actives have a fitted effect of over 60% in size; conditions: P. falciparum in erythrocytes, SYBR Green DNA, 72 h, at 28.7 µM (top of the series)
# Method in brief: (§1)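 Readout was DNA-dye fluorescence from lysed cultures, ex 485/em 535 nm. Parasitized red cells had grown 72 h with compound; data scaled between 0.29 uM artemisinin and DMSO wells and corrected using vehicle-only plates.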
# 3D7 = experiment: as above; conditions: P. falciparum in erythrocytes, SYBR Green DNA, 72 h; series mostly up to 28.7 µM
# Method in brief: as §1
# 7G8 = experiment: as above; conditions: P. falciparum in erythrocytes, SYBR Green DNA, 72 h; series mostly up to 28.7 µM
# Method in brief: as §1
# AA1029 = experiment: as above; conditions: P. falciparum in erythrocytes, SYBR Green DNA, 72 h; series mostly up to 28.7 µM
# Method in brief: as §1
# AS120 = experiment: as above; conditions: P. falciparum in erythrocytes, SYBR Green DNA, 72 h; series mostly up to 28.7 µM
# Method in brief: as §1
# ATS189 = experiment: as above; conditions: P. falciparum in erythrocytes, SYBR Green DNA, 72 h; series mostly up to 28.7 µM
# Method in brief: as §1
# ATS95 = experiment: as above; conditions: P. falciparum in erythrocytes, SYBR Green DNA, 72 h; series mostly up to 28.7 µM
# Method in brief: as §1
# C2A = experiment: as above; conditions: P. falciparum in erythrocytes, SYBR Green DNA, 72 h; series mostly up to 28.7 µM
# Method in brief: as §1
# CP185 = experiment: as above; conditions: P. falciparum in erythrocytes, SYBR Green DNA, 72 h; series mostly up to 28.7 µM
# Method in brief: as §1
# CP191 = experiment: as above; conditions: P. falciparum in erythrocytes, SYBR Green DNA, 72 h; series mostly up to 28.7 µM
# Method in brief: as §1
# CP192 = experiment: as above; conditions: P. falciparum in erythrocytes, SYBR Green DNA, 72 h; series mostly up to 28.7 µM
# Method in brief: as §1
# CP194 = experiment: as above; conditions: P. falciparum in erythrocytes, SYBR Green DNA, 72 h; series mostly up to 28.7 µM
# Method in brief: as §1
# CP201 = experiment: as above; conditions: P. falciparum in erythrocytes, SYBR Green DNA, 72 h; series mostly up to 28.7 µM
# Method in brief: as §1
# CP203 = experiment: as above; conditions: P. falciparum in erythrocytes, SYBR Green DNA, 72 h; series mostly up to 28.7 µM
# Method in brief: as §1
# CP211 = experiment: as above; conditions: P. falciparum in erythrocytes, SYBR Green DNA, 72 h; series mostly up to 28.7 µM
# Method in brief: as §1
# CP215 = experiment: as above; conditions: P. falciparum in erythrocytes, SYBR Green DNA, 72 h; series mostly up to 28.7 µM
# Method in brief: as §1
# CP217 = experiment: as above; conditions: P. falciparum in erythrocytes, SYBR Green DNA, 72 h; series mostly up to 28.7 µM
# Method in brief: as §1
# CP237 = experiment: as above; conditions: P. falciparum in erythrocytes, SYBR Green DNA, 72 h; series mostly up to 28.7 µM
# Method in brief: as §1
# CP238 = experiment: as above; conditions: P. falciparum in erythrocytes, SYBR Green DNA, 72 h; series mostly up to 28.7 µM
# Method in brief: as §1
# CP247 = experiment: as above; conditions: P. falciparum in erythrocytes, SYBR Green DNA, 72 h; series mostly up to 28.7 µM
# Method in brief: as §1
# Potency is read from the fitted curve at half-maximal effect.
structure (smiles),measurement,setting,value
Cc1cccc(Nc2ncccc2C(=O)O)c1C,"activity, negative = inhibition",[1]; parasite line A,2.92%
same,"activity, negative = inhibition",[1]; parasite line B,1.25%
same,Potency,3D7,inactive
same,Potency,7G8,inactive
same,Potency,AA1029,inactive
same,Potency,AS120,inactive
same,Potency,ATS189,inactive
same,Potency,ATS95,inactive
same,Potency,C2A,inactive
same,Potency,CP185,inactive
same,Potency,CP191,inactive
same,Potency,CP192,inactive
same,Potency,CP194,inactive
same,Potency,CP201,inactive
same,Potency,CP203,inactive
same,Potency,CP211,inactive
same,Potency,CP215,inactive
same,Potency,CP217,inactive
same,Potency,CP237,inactive
same,Potency,CP238,inactive
same,Potency,CP247,inactive
CC(C)CCC[C@@H](C)[C@H]1CC[C@H]2[C@@H]3CC=C4C[C@@H](O)CC[C@]4(C)[C@H]3CC[C@]12C,"activity, negative = inhibition",[1]; parasite line A,4.96%
same,"activity, negative = inhibition",[1]; parasite line B,-1.65%
same,Potency,3D7,inactive
same,Potency,7G8,inactive
same,Potency,AA1029,inactive
same,Potency,AS120,inactive
same,Potency,ATS189,inactive
same,Potency,ATS95,inactive
same,Potency,C2A,inactive
same,Potency,CP185,inactive
same,Potency,CP191,inactive
same,Potency,CP192,inactive
same,Potency,CP194,inactive
same,Potency,CP201,inactive
same,Potency,CP203,inactive
same,Potency,CP211,inactive
same,Potency,CP215,inactive
same,Potency,CP217,inactive
same,Potency,CP237,inactive
same,Potency,CP238,inactive
same,Potency,CP247,inactive
O=C(O)[C@H]1C(=CCO)O[C@H]2CC(=O)N12,"activity, negative = inhibition",[1]; parasite line A,6.84%
same,"activity, negative = inhibition",[1]; parasite line B,1.77%
same,Potency,3D7,inactive
same,Potency,7G8,inactive
same,Potency,AA1029,inactive
same,Potency,AS120,inactive
same,Potency,ATS189,inactive
same,Potency,ATS95,inactive
same,Potency,C2A,inactive
same,Potency,CP185,inactive
same,Potency,CP191,inactive
same,Potency,CP192,inactive
same,Potency,CP194,inactive
same,Potency,CP201,inactive
same,Potency,CP203,inactive
same,Potency,CP211,inactive
same,Potency,CP215,inactive
same,Potency,CP217,inactive
same,Potency,CP237,inactive
same,Potency,CP238,inactive
same,Potency,CP247,inactive
OC[C@H]1O[C@@](CO)(O[C@H]2O[C@H](CO)[C@@H](O)[C@H](O)[C@H]2O)[C@@H](O)[C@@H]1O,"activity, negative = inhibition",[1]; parasite line A,11.2%
same,"activity, negative = inhibition",[1]; parasite line B,-0.203%
same,Potency,3D7,inactive
same,Potency,7G8,inactive
same,Potency,AA1029,inactive
same,Potency,AS120,inactive
same,Potency,ATS189,inactive
same,Potency,ATS95,inactive
same,Potency,C2A,inactive
same,Potency,CP185,inactive
same,Potency,CP191,inactive
same,Potency,CP192,inactive
same,Potency,CP194,inactive
same,Potency,CP201,inactive
same,Potency,CP203,inactive
same,Potency,CP211,inactive
same,Potency,CP215,inactive
same,Potency,CP217,inactive
same,Potency,CP237,inactive
same,Potency,CP238,inactive
same,Potency,CP247,inactive
C=CC(=O)O,"activity, negative = inhibition",[1]; parasite line A,2.32%
same,"activity, negative = inhibition",[1]; parasite line B,10.1%
same,Potency,3D7,inactive
same,Potency,7G8,inactive
same,Potency,AA1029,inactive
same,Potency,AS120,inactive
same,Potency,ATS189,inactive
same,Potency,ATS95,inactive
same,Potency,C2A,inactive
same,Potency,CP185,inactive
same,Potency,CP191,inactive
same,Potency,CP192,inactive
same,Potency,CP194,inactive
same,Potency,CP201,inactive
same,Potency,CP203,inactive
same,Potency,CP211,inactive
same,Potency,CP215,inactive
same,Potency,CP217,inactive
same,Potency,CP237,inactive
same,Potency,CP238,inactive
same,Potency,CP247,inactive
CC12CCC(C[N+](C)(CCC[N+](C)(C)C)C1)C2(C)C (configuration not stated),"activity, negative = inhibition",[1]; parasite line A,7.03%
same,"activity, negative = inhibition",[1]; parasite line B,18.6%
same,Potency,3D7,inactive
same,Potency,7G8,inactive
same,Potency,AA1029,inactive
same,Potency,AS120,inactive
same,Potency,ATS189,inactive
same,Potency,ATS95,inactive
same,Potency,C2A,inactive
same,Potency,CP185,inactive
same,Potency,CP191,inactive
same,Potency,CP192,inactive
same,Potency,CP194,inactive
same,Potency,CP201,inactive
same,Potency,CP203,inactive
same,Potency,CP211,inactive
same,Potency,CP215,inactive
same,Potency,CP217,inactive
same,Potency,CP237,inactive
same,Potency,CP238,inactive
same,Potency,CP247,inactive
O=C(O)Cc1nn(Cc2ccc(Br)cc2F)c(=O)c2ccccc12,"activity, negative = inhibition",[1]; parasite line A,0.835%
same,"activity, negative = inhibition",[1]; parasite line B,-5.83%
same,Potency,3D7,inactive
same,Potency,7G8,inactive
same,Potency,AA1029,inactive
same,Potency,AS120,inactive
same,Potency,ATS189,inactive
same,Potency,ATS95,inactive
same,Potency,C2A,inactive
same,Potency,CP185,inactive
same,Potency,CP191,inactive
same,Potency,CP192,inactive
same,Potency,CP194,inactive
same,Potency,CP201,inactive
same,Potency,CP203,inactive
same,Potency,CP211,inactive
same,Potency,CP215,inactive
same,Potency,CP217,inactive
same,Potency,CP237,inactive
same,Potency,CP238,inactive
same,Potency,CP247,inactive
CC/C=C\C/C=C\C/C=C\C/C=C\C/C=C\C/C=C\CCC(=O)O,"activity, negative = inhibition",[1]; parasite line A,-24.9%
same,"activity, negative = inhibition",[1]; parasite line B,-13.6%
same,Potency,3D7,inactive
same,Potency,7G8,12.6 µM (active)
same,Potency,AA1029,inactive
same,Potency,AS120,inactive
same,Potency,ATS189,inactive
same,Potency,ATS95,inactive
same,Potency,C2A,inactive
same,Potency,CP185,inactive
same,Potency,CP191,inactive
same,Potency,CP192,inactive
same,Potency,CP194,inactive
same,Potency,CP201,inactive
same,Potency,CP203,inactive
same,Potency,CP211,inactive
same,Potency,CP215,inactive
same,Potency,CP217,inactive
same,Potency,CP237,inactive
same,Potency,CP238,inactive
same,Potency,CP247,inactive
NCC[C@H](O)C(=O)N[C@@H]1C[C@H](N)[C@@H](O[C@H]2O[C@H](CN)[C@@H](O)[C@H](O)[C@H]2O)[C@H](O)[C@H]1O[C@H]1O[C@H](CO)[C@@H](O)[C@H](N)[C@H]1O,"activity, negative = inhibition",[1]; parasite line A,2.54%
same,"activity, negative = inhibition",[1]; parasite line B,0.715%
same,Potency,3D7,inactive
same,Potency,7G8,inactive
same,Potency,AA1029,inactive
same,Potency,AS120,inactive
same,Potency,ATS189,inactive
same,Potency,ATS95,inactive
same,Potency,C2A,inactive
same,Potency,CP185,inactive
same,Potency,CP191,inactive
same,Potency,CP192,inactive
same,Potency,CP194,inactive
same,Potency,CP201,inactive
same,Potency,CP203,inactive
same,Potency,CP211,inactive
same,Potency,CP215,inactive
same,Potency,CP217,inactive
same,Potency,CP237,inactive
same,Potency,CP238,inactive
same,Potency,CP247,inactive
CC(CC=O)CCCC(C)(C)O (configuration not stated),"activity, negative = inhibition",[1]; parasite line A,15.9%
same,"activity, negative = inhibition",[1]; parasite line B,2.33%
same,Potency,3D7,inactive
same,Potency,7G8,inactive
same,Potency,AA1029,inactive
same,Potency,AS120,inactive
same,Potency,ATS189,inactive
same,Potency,ATS95,inactive
same,Potency,C2A,inactive
same,Potency,CP185,inactive
same,Potency,CP191,inactive
same,Potency,CP192,inactive
same,Potency,CP194,inactive
same,Potency,CP201,inactive
same,Potency,CP203,inactive
same,Potency,CP211,inactive
same,Potency,CP215,inactive
same,Potency,CP217,inactive
same,Potency,CP237,inactive
same,Potency,CP238,inactive
same,Potency,CP247,inactive
CS(=O)(=O)OCC(O)C(O)COS(C)(=O)=O (configuration not stated),"activity, negative = inhibition",[1]; parasite line A,-4.77%
same,"activity, negative = inhibition",[1]; parasite line B,-5.43%
same,Potency,3D7,inactive
same,Potency,7G8,inactive
same,Potency,AA1029,inactive
same,Potency,AS120,inactive
same,Potency,ATS189,inactive
same,Potency,ATS95,inactive
same,Potency,C2A,inactive
same,Potency,CP185,inactive
same,Potency,CP191,inactive
same,Potency,CP192,inactive
same,Potency,CP194,inactive
same,Potency,CP201,inactive
same,Potency,CP203,inactive
same,Potency,CP211,inactive
same,Potency,CP215,inactive
same,Potency,CP217,inactive
same,Potency,CP237,inactive
same,Potency,CP238,inactive
same,Potency,CP247,inactive
[O]=[Bi][O][Bi]=[O],"activity, negative = inhibition",[1]; parasite line A,0.672%
same,"activity, negative = inhibition",[1]; parasite line B,4.28%
same,Potency,3D7,inactive
same,Potency,7G8,inactive
same,Potency,AA1029,inactive
same,Potency,AS120,inactive
same,Potency,ATS189,inactive
same,Potency,ATS95,inactive
same,Potency,C2A,inactive
same,Potency,CP185,inactive
same,Potency,CP191,inactive
same,Potency,CP192,inactive
same,Potency,CP194,inactive
same,Potency,CP201,inactive
same,Potency,CP203,inactive
same,Potency,CP211,inactive
same,Potency,CP215,inactive
same,Potency,CP217,inactive
same,Potency,CP237,inactive
same,Potency,CP238,inactive
same,Potency,CP247,inactive
